# Screens deposited in PubChem BioAssay by several laboratories.
# tim23-1 inh = growth inhibitors of tim23-1 mutant yeast, primary screen, luminescence, uHTS; inhibition, % at 20 µM; S. cerevisiae tim23-1 growth, BacTiter-Glo luminescence, 24 h; hit rate 1.3% among 330,000;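 active = growth inhibition of the mutant yeast at or above 50%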;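 note: temperature-sensitive mutant grown at 25 °C; plate controls were DMSO-treated mutant yeast for no effect and medium wells lacking yeast for full effect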
# PfHsp90 set2 = growth inhibition of PfHsp90-expressing yeast, primary screen, antimalarial PfHsp90 inhibitor project, S. cerevisiae, BacTiter-Glo luminescence, single point, set 2. inhibition, % at 9.4 µM. BacTiter-Glo ATP, 48 h; yeast lacking PDR1 and PDR3 efflux regulators. hit rate 0.32% among 310,000;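 active = every replicate shows inhibition above about 80%, whatever the replicate mean, limit read from the data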;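 note: 0% = DMSO neutral controls and 100% = 20 µM radicicol positive controls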
# SKKanGAS inh = S. pyogenes SKKanGAS growth inhibitors in kanamycin, primary screen, streptokinase expression inhibitor project, SKKanGAS strain, BacTiter-Glo luminescence | hit rate 1.3% among 300,000 | inhibition, % at 7.5 µM | 6 h;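 active = mean replicate score, as percent of positive control median, at least 50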;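 note: strain carries kanamycin resistance gene driven by streptokinase promoter and grows in 40 µg/ml kanamycin; loss of luminescence reflects streptokinase promoter inhibition or plain growth inhibition; 0% = median of DMSO wells and 100% = positive control at its reference dose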
# tim10-1 inh = growth inhibitors of tim10-1 mutant yeast, primary screen, luminescence, uHTS | S. cerevisiae tim10-1 ts strain growth, BacTiter-Glo, 24 h | inhibition, % at 20 µM | hit rate 2.2% among 330,000 | AID 463190, 2010;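 active = inhibition of at least 40%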;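 note: mutant grown at 25 °C; 0% = DMSO wells with yeast and 100% = wells holding no yeast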
# V-ATPase pHluor = regulators of yeast V-ATPase proton pumping, primary screen, pHLuorin cytosolic pH fluorescence | hit rate 0.37% among 350,000 | response, % at 10 µM | S. cerevisiae | AID 504577, 2011; in the data active = response mostly above about 7.3%, no sharp cut-off; inactive = mostly below about 5.4%; note: actives read high
# TIM10 inh = growth inhibitors of isogenic TIM10 control yeast, primary screen, counter-screen for tim10-1 yeast inhibitor project, luminescence, uHTS | hit rate 1.4% among 330,000 | S. cerevisiae TIM10 strain growth, BacTiter-Glo luminescence, 24 h | inhibition, % at 10 µM | AID 463195, 2010;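 active = inhibition of 40% or more at the single tested concentration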;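 note: wild-type TIM10 isogenic control strain grown at permissive 25 °C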
# TIM10 conf = growth inhibitors of wild-type TIM10 yeast, confirmation, counter-screen for tim10-1 synthetic lethality project, single concentration, luminescence, S. cerevisiae. S. cerevisiae tim10 strain growth, BacTiter-Glo luminescence, 24 h. shares compounds with TIM10 inh. AID 463215, 2010. inhibition, % at 10 µM. hit rate 63% among 4,600;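 active = inhibition of yeast growth at or above a set limit in either of two replicates at 10 µM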;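 note: this counterscreen used the strain with wild-type TIM10; 0% = yeast with DMSO and 100% = medium wells lacking yeast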
# The depositor's hits bear a star; . = no result given. Sampled rows, rich in hits. Any-hit rate of the full collection: about 4.6%.
SMILES,tim23-1 inh,PfHsp90 set2,SKKanGAS inh,tim10-1 inh,V-ATPase pHluor,TIM10 inh,TIM10 conf
Cc1c(Cc2ccccc2)sc(NC(=O)c2ccco2)c1C(N)=O,48.6,-48.9,0.3,14.5,0.2,50.6*,51.3*
O=C(CN1CCN(C(=O)C2CCCO2)CC1)Nc1ccc(Cl)cc1 (stereo not drawn),23.1,-17.7,12.5,7.9,2.2,3.1,.
COCCNC(=S)N/N=C(\C)c1ccccc1O,.,-7.4,4.3,.,0.1,.,.
CC(C)c1ccccc1OCCNC(=S)NC(=O)c1cccnc1,49.5,.,-0.9,37.5,-2.3,44.9*,44.2*
COc1ccc(Nc2nc3ccccc3n2C)cc1,14.2,2.4,2.0,7.7,-1.1,2.9,.
O=C(c1c(Cl)nc2sccn12)N(C(=O)c1c(Cl)nc2sccn12)c1ccc(Cl)cn1,47.7,0.3,-5.6,27.2,-0.9,42.0*,21.6
O=C(COc1ccccc1)N=C1SC2CS(=O)(=O)CC2N1c1ccccc1 (stereo not drawn),6.0,5.7,-5.0,13.8,0.2,96.9*,-5.0
Cc1ccc(-c2ccc(OC(=O)c3ccc(=O)[nH]c3)c(C)c2)cc1,27.1,-46.1,30.4,28.8,-3.1,21.8,.
O=C(Nc1ncccn1)c1ccc([N+](=O)[O-])o1,4.9,-24.1,19.8,-0.4,3.0,14.1,.
O=C(/C=C/Nc1ccc(Br)cn1)c1cccc(OC(F)F)c1,23.0,-17.8,.,16.8,-0.2,10.5,.
COc1ccc(N2CCN(C(=O)C3CCN(C(=O)c4cccc(Cl)c4)CC3)CC2)cc1,5.2,31.9,-1.3,-0.2,-3.4,14.4,.
O=C(Cn1c2ccc(F)cc2c2nc3n(c(=O)c21)CCS3)Nc1ccc(Cl)cc1F,7.8,-22.4,30.4,37.7,-2.3,41.1*,33.5*
N#CC(C#N)=C1NC2(CCCCC2)Cc2ccccc21,12.5,-23.6,-6.5,20.0,-1.4,23.7,.
CCOc1ccc(N(C(=O)c2cnccn2)C(C(=O)NC2CCCCC2)c2ccc(O)cc2)cc1 (stereo not drawn),15.7,15.0,1.8,17.2,-3.1,83.7*,-15.9
CNNCc1ccc(C(=O)NC(C)C)cc1,14.4,-6.8,4.3,24.9,-5.0,4.7,.
COC(=O)CC(NC(=S)NC(=O)c1ccccc1)c1ccc(Br)cc1 (stereo not drawn),34.0,-15.7,10.9,25.6,9.8,40.3*,36.9*
CC(C)NC(=O)N(C)C[C@@H]1Oc2c(NC(=O)C3CCOCC3)cccc2C(=O)N([C@@H](C)CO)C[C@H]1C,-21.0,-14.3,.,-8.3,-0.4,96.6*,-10.1
S=C(Nc1ccccc1Oc1ccccc1)NC1CCCC1,37.4,13.4,14.6,24.1,1.8,40.7*,20.1
Nc1ccc(-c2nc3ccc(-c4nc5ccccc5o4)cc3[nH]2)cc1,31.5,9.4,2.5,31.3,-7.3,54.9*,0.3
CCCOc1ccc(/C=N/Nc2ccccc2[N+](=O)[O-])c(O)c1,3.4,-27.4,40.8,13.0,-2.7,-5.1,.
COc1ccc(Nc2nccc(N(C)C)c2C#N)cc1,-5.7,6.7,-5.9,3.9,-2.8,54.6*,-5.8
COc1cc2c(cc1CNC[C@H]1O[C@@H](n3cnc4c(N)ncnc43)[C@H](O)[C@@H]1O)OCO2,-11.0,-5.3,.,-5.2,-3.5,-5.2,.
CCOc1ccc(C(=O)NCC(=O)OCc2nnc(-c3ccccc3)o2)cc1OCC,1.2,0.5,.,-9.6,1.7,50.3*,-15.0
COc1ccccc1OC(=O)c1cc2ccccc2oc1=O,26.1,-4.6,4.8,8.1,-3.0,-3.6,.
CC(C)(C)c1cc(NC(=O)Nc2ccc(Cl)cc2Cl)no1,26.7,1.0,6.5,34.1,-1.9,41.7*,43.0*
CC(OC(=O)CCNS(=O)(=O)c1ccc(Cl)cc1)C(=O)N(C)Cc1ccccc1 (stereo not drawn),.,.,.,.,0.6,.,.
